# In the supplement of paper PMC10849652:
# The full data set covers some 7,900 targets. This sample favours those with a hit. About 0.6% of all pairs of compound and target were hits. Values without a mark were called inactive.
# Assays:
# Assay in all cases: log2 fold change, soluble protein after heating vs DMSO (PISA); higher = thermal stabilisation; K562 cells, 10 uM, 30 min; active = over 0.2 and 3.5 SD of the protein, either way, in both replicates (recomputed)
# saracatinib = compound: CN1CCN(CCOc2cc(OC3CCOCC3)c3c(Nc4c(Cl)ccc5c4OCO5)ncnc3c2)CC1 [saracatinib]
# Summary of the method: (§1)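 For each measurement, 10 μM compound was applied for 30 min to K562 cells at 2×10^6 cells/mL. Aliquots were heated for 3 min across 48°C-58°C, pooled, and extracted in PBS with 0.5% NP-40 at 4°C; the supernatant after 21,000xg for 90 min was soluble protein. This was quantified by TMTpro 16plex LC-MS/MS with channel sums equalised, and thermal stability was reported relative to control samples from duplicates, on a log2 fold-change scale.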
# sotrastaurin = compound: CN1CCN(c2nc(C3=C(c4c[nH]c5ccccc45)C(=O)NC3=O)c3ccccc3n2)CC1 [sotrastaurin]
# Summary of the method: as §1
# alvocidib = compound: CN1CC[C@H](c2c(O)cc(O)c3c(=O)cc(-c4ccccc4Cl)oc23)[C@H](O)C1 [alvocidib]
# Summary of the method: as §1
# Tubastatin A = compound: CN1CCc2c(c3ccccc3n2Cc2ccc(C(=O)NO)cc2)C1 [Tubastatin A]
# Summary of the method: as §1
# [1] = compound: CNC(=O)C1=CC=CC=C1NC2=NC(=NC=C2Cl)NC3=C(C=C(C=C3)N4CCOCC4)OC
# Summary of the method: as §1
# defactinib = compound: CNC(=O)c1ccc(Nc2ncc(C(F)(F)F)c(NCc3nccnc3N(C)S(C)(=O)=O)n2)cc1 [defactinib]
# Summary of the method: as §1
# rucaparib = compound: CNCc1ccc(-c2[nH]c3cc(F)cc4c3c2CCNC4=O)cc1 [rucaparib]
# Summary of the method: as §1
# [2] = compound: CNc1nc(-c2ccc3c(N)n[nH]c3c2)cc(N2C[C@@H](C(=O)NC3CCCCC3)CC[C@H]2C)n1
# Summary of the method: as §1
# encorafenib = compound: COC(=O)N[C@@H](C)CNc1nccc(-c2cn(C(C)C)nc2-c2cc(Cl)cc(NS(C)(=O)=O)c2F)n1 [encorafenib]
# Summary of the method: as §1
# [3] = compound: COC(=O)[C@H](CCSC)NC(=O)C1=C(C=C(C=C1)NC[C@H](CS)N)C2=CC=CC=C2
# Summary of the method: as §1
# Chain of UniProt Q15436 (Q15436 whole entry, looked up): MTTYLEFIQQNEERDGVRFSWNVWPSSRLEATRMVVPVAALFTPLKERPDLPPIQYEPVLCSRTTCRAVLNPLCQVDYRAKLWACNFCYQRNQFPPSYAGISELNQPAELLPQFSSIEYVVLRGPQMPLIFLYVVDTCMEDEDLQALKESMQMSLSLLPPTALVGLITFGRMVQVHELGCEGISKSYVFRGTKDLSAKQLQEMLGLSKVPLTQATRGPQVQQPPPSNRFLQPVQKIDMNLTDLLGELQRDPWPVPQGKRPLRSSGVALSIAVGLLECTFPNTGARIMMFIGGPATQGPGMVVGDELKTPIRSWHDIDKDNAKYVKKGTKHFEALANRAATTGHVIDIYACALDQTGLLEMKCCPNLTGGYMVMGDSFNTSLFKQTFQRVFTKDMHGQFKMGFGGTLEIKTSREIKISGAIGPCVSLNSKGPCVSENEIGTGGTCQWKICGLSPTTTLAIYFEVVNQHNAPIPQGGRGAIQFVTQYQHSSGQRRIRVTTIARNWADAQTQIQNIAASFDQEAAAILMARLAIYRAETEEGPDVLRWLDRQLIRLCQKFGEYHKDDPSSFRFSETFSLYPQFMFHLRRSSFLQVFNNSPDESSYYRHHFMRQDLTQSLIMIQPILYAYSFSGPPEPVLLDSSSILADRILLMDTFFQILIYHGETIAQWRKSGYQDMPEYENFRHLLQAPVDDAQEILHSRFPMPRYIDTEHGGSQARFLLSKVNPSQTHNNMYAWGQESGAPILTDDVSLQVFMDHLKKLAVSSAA
# Chain of UniProt Q8TDY2 (Q8TDY2 whole entry, looked up): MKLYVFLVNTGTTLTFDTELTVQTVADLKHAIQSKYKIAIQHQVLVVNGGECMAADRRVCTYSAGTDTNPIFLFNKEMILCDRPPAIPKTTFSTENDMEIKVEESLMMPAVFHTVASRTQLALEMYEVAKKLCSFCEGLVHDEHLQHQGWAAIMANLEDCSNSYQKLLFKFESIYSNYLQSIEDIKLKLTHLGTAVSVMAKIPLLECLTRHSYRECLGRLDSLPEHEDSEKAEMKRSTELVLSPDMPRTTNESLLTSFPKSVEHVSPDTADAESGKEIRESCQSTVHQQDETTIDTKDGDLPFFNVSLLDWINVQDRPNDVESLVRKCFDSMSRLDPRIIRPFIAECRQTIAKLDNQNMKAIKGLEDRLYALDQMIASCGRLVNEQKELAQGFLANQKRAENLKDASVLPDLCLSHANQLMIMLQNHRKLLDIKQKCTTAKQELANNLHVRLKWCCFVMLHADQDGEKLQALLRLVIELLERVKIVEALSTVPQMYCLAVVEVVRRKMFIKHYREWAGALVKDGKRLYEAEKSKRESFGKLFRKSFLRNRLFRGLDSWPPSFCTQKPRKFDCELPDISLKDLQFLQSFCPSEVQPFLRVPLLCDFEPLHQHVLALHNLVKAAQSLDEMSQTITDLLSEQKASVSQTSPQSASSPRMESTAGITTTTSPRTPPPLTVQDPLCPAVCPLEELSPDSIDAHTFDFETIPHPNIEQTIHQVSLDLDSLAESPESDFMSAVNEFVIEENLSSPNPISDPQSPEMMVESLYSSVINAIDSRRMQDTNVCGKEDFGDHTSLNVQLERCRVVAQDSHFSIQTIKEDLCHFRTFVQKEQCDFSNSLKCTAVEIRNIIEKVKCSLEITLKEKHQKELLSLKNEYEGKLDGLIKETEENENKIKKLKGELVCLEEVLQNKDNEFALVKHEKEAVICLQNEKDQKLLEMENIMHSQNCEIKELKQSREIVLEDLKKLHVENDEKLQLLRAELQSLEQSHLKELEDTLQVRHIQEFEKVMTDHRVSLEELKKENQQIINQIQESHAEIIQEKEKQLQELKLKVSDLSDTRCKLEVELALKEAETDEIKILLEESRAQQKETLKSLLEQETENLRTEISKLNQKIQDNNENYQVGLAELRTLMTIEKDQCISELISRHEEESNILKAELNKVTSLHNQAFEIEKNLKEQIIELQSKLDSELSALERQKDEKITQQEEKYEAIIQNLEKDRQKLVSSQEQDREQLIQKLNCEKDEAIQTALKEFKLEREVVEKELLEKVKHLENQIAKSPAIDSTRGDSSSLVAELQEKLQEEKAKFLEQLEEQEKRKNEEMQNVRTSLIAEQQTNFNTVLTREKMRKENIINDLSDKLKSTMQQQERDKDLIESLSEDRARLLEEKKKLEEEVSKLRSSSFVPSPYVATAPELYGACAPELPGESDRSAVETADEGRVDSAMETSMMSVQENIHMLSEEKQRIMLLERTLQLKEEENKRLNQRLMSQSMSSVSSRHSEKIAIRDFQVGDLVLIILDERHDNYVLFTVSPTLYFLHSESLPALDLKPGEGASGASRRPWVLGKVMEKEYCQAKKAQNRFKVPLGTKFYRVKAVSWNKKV
# Chain of UniProt Q6NT16 (Q6NT16 whole entry, looked up): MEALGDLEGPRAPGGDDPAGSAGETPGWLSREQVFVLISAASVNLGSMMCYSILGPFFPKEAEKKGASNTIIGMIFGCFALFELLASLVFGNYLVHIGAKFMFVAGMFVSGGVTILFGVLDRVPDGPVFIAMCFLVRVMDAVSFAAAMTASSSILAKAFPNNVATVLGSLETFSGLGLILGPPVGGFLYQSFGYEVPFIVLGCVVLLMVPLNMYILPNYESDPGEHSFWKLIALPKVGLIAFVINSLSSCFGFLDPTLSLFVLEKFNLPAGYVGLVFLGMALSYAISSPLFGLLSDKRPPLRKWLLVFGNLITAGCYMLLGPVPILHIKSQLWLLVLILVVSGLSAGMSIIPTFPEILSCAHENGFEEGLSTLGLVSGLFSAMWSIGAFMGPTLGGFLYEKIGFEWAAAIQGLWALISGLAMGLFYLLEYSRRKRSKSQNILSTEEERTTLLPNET
# Chain of UniProt Q96DX4 (Q96DX4 whole entry, looked up): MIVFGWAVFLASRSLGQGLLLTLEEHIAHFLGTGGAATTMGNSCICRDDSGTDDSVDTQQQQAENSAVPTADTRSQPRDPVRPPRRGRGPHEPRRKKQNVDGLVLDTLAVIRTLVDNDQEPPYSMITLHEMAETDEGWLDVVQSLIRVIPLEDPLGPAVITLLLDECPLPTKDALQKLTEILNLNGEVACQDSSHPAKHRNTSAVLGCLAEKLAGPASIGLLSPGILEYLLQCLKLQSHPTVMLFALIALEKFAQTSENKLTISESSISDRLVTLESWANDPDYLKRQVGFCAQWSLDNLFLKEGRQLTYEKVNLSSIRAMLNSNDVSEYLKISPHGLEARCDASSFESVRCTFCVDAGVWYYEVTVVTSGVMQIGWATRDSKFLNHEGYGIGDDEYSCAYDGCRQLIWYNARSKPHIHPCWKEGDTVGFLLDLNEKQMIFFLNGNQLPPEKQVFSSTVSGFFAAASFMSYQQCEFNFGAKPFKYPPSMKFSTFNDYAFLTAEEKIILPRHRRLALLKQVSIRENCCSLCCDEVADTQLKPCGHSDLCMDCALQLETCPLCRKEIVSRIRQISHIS
# Chain of UniProt P18754 (P18754 whole entry, looked up): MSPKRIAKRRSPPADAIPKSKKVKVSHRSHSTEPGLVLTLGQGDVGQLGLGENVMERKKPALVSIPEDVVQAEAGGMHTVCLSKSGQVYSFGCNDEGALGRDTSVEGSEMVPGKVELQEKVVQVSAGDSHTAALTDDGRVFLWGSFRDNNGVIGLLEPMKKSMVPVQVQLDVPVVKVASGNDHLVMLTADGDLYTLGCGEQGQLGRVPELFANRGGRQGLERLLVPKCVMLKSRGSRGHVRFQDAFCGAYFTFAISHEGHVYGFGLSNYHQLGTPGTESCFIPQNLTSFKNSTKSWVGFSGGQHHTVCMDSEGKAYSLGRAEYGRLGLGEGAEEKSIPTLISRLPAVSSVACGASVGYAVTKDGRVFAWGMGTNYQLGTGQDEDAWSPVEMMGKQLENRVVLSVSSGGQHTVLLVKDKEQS
# Chain of UniProt Q9UPN6 (Q9UPN6 whole entry, looked up): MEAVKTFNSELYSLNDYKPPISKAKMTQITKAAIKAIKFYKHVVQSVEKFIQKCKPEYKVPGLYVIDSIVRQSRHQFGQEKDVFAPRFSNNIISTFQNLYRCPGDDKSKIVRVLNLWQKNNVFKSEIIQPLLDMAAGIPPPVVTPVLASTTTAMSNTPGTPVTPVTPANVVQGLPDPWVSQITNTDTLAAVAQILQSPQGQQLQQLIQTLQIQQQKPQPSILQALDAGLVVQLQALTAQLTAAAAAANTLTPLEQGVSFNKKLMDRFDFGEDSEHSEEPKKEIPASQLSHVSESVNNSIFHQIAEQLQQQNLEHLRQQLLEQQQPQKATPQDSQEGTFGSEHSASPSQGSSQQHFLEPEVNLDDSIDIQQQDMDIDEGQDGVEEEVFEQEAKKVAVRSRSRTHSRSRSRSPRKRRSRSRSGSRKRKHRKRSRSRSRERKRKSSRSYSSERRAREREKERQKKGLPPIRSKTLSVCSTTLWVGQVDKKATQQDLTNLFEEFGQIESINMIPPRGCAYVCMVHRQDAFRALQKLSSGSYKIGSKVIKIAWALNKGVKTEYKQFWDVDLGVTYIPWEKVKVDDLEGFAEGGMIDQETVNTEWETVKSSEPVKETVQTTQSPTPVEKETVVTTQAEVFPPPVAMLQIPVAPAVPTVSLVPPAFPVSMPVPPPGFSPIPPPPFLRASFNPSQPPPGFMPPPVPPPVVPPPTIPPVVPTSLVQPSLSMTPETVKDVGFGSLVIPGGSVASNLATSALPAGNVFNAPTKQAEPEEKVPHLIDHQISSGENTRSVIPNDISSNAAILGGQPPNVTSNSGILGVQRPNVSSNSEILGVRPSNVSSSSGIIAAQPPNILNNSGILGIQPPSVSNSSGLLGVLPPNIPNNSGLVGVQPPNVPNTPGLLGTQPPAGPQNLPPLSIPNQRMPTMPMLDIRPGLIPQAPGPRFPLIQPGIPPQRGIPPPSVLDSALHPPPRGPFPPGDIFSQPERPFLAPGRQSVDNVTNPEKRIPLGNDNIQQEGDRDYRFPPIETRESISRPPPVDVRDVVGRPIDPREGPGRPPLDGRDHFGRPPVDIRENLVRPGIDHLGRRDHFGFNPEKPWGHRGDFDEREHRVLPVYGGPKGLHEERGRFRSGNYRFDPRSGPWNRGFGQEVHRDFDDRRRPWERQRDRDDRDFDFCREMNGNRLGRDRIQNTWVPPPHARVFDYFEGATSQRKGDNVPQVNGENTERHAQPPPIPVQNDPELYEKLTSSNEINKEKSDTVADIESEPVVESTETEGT
Target,log2 fold change (saracatinib),log2 fold change (sotrastaurin),log2 fold change (alvocidib),log2 fold change (Tubastatin A),log2 fold change [1],log2 fold change (defactinib),log2 fold change (rucaparib),log2 fold change [2],log2 fold change (encorafenib),log2 fold change [3]
RHOA (UniProt P61586),0.079,-0.025,0.018,-0.025,-0.029,0,0.074,0.012,-0.126,0.08
RSPRY1 (UniProt Q96DX4),-0.073,-0.01,0.001,0.009,-0.037,0.013,0.118,0.126,0.04,0.009
REEP4 (UniProt Q9H6H4),0.047,-0.068,0.034,0.018,-0.122,0.008,0.086,-0.014,-0.013,-0.01
SDHC (UniProt Q99643),0.074,-0.201,-0.006,-0.134,0.04,-0.062,-0.012,-0.159,0.029,0.159
SLC12A5 (UniProt Q9H2X9),-0.152,0.053,-0.067,-0.072,-0.007,0.08,-0.138,0.148,0.044,0.075
SHROOM2 (UniProt Q13796),-0.118,0.128,0.071,0.283,-0.29,0.059,-0.049,0.08,-0.136,0.1
RPS14 (UniProt P62263),0.027,-0.003,0.166,0.123,0.056,0.113,0.107,0.069,0.013,-0.084
RNASET2 (UniProt O00584),0.009,0.01,0.077,0.003,-0.031,-0.004,-0.163,-0.067,0.015,-0.002
SLC18B1 (UniProt Q6NT16),0.021,0.023,0.02,0.04,0.061,0.094,-0.012,-0.071,0.012,0.056
RSL1D1 (UniProt O76021),-0.086,0.05,0.481,0.06,0.004,0.83 (active),0.359,0.097,0.117,0.079
RBM17 (UniProt Q96I25),0.005,-0.039,-0.018,0.065,-0.03,-0.174,0.055,-0.025,0.05,-0.044
RAB8B (UniProt Q92930),0.084,-0.058,-0.098,-0.054,0.006,-0.004,-0.014,0.056,-0.062,-0.06
RAB9A (UniProt P51151),0.015,0.02,-0.04,-0.018,-0.054,0,-0.017,-0.02,-0.012,-0.013
RSRC1 (UniProt Q96IZ7),0.04,0.042,-0.027,0.018,-0.215 (active),-0.018,-0.04,-0.004,0.023,0.052
RPS2 (UniProt P15880),-0.058,0,0.25,0.059,0.064,0.261,0.153,0.081,0.07,0.042
SEC23A (UniProt Q15436),0.133,0.008,-0.066,-0.008,-0.019,-0.078,0.296 (active),0.037,-0.171,-0.035

Target,log2 fold change (saracatinib),log2 fold change (sotrastaurin),log2 fold change (alvocidib),log2 fold change (Tubastatin A),log2 fold change [1],log2 fold change (defactinib),log2 fold change (rucaparib),log2 fold change [2],log2 fold change (encorafenib),log2 fold change [3]
SCAF8 isoform 2 (UniProt Q9UPN6),-0.078,-0.09,-0.167,0.006,-0.085,-0.083,0.004,0.016,0.018,-0.06
RRP9 (UniProt O43818),0.08,0.044,0.057,0,-0.069,-0.075,0.019,-0.094,-0.005,0.042
RUFY1 (UniProt Q96T51),-0.037,-0.174,-0.041,-0.012,0.045,-0.071,0.032,-0.09,0.077,-0.02
RABGGTA (UniProt Q92696),0.013,0.102,-0.079,-0.044,-0.034,-0.034,-0.015,0.001,0.004,-0.024
SAFB2 (UniProt Q14151),-0.055,-0.028,0.149,-0.048,-0.022,0.144,0.1,-0.067,0.029,-0.005
RPS25 (UniProt P62851),-0.052,0.007,0.178,0.094,0.095,0.184,0.124,0.076,0.01,0.024
RPS3 (UniProt P23396),-0.03,0.031,0.201,0.094,0.082,0.208,0.097,0.04,0.045,0.002
RB1CC1 (UniProt Q8TDY2),-0.065,-0.108,-0.025,0.117,-0.051,-0.042,0.09,0.049,-0.104,-0.025
RHEB (UniProt Q15382),0.047,0.04,-0.008,-0.054,-0.032,0.002,-0.084,-0.011,0.025,0
ROCK2 (UniProt O75116),0.02,-0.096,-0.01,-0.001,-0.062,-0.097,-0.027,0.212,0.042,-0.003
RCOR1 (UniProt Q9UKL0),-0.011,-0.047,-0.066,0.028,-0.017,-0.119,-0.005,0.073,0,-0.002
RGS10 (UniProt O43665),0.033,-0.023,-0.042,0.049,0.014,-0.11,0.038,0,-0.001,-0.002
RAP2C (UniProt Q9Y3L5),0.04,0.026,-0.009,-0.014,-0.058,-0.044,-0.003,-0.054,-0.041,0.01
RBIS (UniProt Q8N0T1),0.054,-0.002,0.059,0.037,-0.026,0.058,-0.048,-0.037,0.022,0.03
RCC1 isoform 2 (UniProt P18754),-0.076,-0.049,-0.234,0.164,-0.083,-0.224,-0.008,0.146,0.045,-0.07
